RTF Ca sens act: cardiac RTF calcium sensitization. P19429+P45379. IANBD-labeled TnC RTF fluorescence at EC20 calcium; 0% EC20 calcium, 100% full calcium. activation, % at 7.2 µM. actives 0.24% (n = 340,000);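 active = activation above the mean over all tested compounds plus 3 SD, cut at about 30% in these data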;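 also: rise in fluorescence read as greater calcium sensitivity of cardiac thin filaments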
RTF Ca sens inh: cardiac RTF calcium desensitization; AID 493244; inhibition, % at 7.15 µM; IANBD-labeled cardiac RTF, Ca2+ fluorescence; P19429+P45379; actives 0.12% (n = 340,000);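 active = inhibition above the mean inhibition of all tested compounds plus 3 SD, cut at about 17% in these data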;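 also: assay run at fixed EC70 calcium of 1.6 mM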
Myeloid diff MLP: compounds promoting myeloid differentiation; ER-HoxA9 myeloid progenitors, lysozyme-GFP differentiation, flow cytometry; calls only at 10 µM; actives 1% (n = 360,000); AID 624256;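 active = normalized GFP-positive differentiation at or above the plate's own cutoff, the solvent-only control mean plus 3 SD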;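 also: cells exposed to compound for four days before flow analysis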
CRFBP-R2 block: CRF-BP/CRF-R2 complex antagonism. HEK293 CRF-R2/CRF-BP, CRF-induced calcium fluorescence. AID 588475. inhibition, % at 11.8 µM. actives 0.59% (n = 350,000);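 active = inhibition of the ligand-induced calcium signal above about 50% at the single tested concentration, limit read from the data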
CRFR2-BP ag: agonists of human CRF-binding protein/CRF-R2 receptor complex. actives 0.46% (n = 350,000). HEK293 CRF-R2/CRF-BP, calcium dye fluorescence (FLIPR); percent of saturating CRF peptide response. activation, % at 13.2 µM;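 active = activation of at least 50%, plus an integration ratio under a set limit after plate pattern correction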
Myeloid diff: myeloid differentiation induction | AID 651706 | calls only | shares compounds with Myeloid diff MLP | actives 2% (n = 2,300) | ER-HoxA9 myeloid progenitors, GFP/Mac1 double-positive flow;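 active = share of green or green-and-red cells above 9 and 9% in run 1 or 4 and 3% in run 2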
GFP autofluor: flagged as fluorescent in myeloid differentiation counter-screen; shares compounds with Myeloid diff MLP; ER-HoxA9 myeloid progenitors, no estrogen, GFP autofluorescence flow cytometry; vehicle wells 0%, positive control 100%; fluorescence response, % (test concentration not listed); actives 7.4% (n = 2,300);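 active = over 5% cells positive for green fluorescent reporter, or over 2% positive for both it and APC stain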
A number is an active result; i = inactive; ? = inconclusive; nt = no result shown; + = active, no number. The list is not random: actives were taken first. Their share in the collection is about 2.2%.

SMILES	RTF Ca sens act	RTF Ca sens inh	Myeloid diff MLP	CRFBP-R2 block	CRFR2-BP ag	Myeloid diff	GFP autofluor
CCn1c(COc2ccccc2C)nnc1SCC(=O)Nc1cc(C)on1	i	i	+	i	i	i	i
CCOc1ccc(N(Cc2cc3cc(OC)ccc3[nH]c2=O)C(=O)C2CCCO2)cc1 (stereo not drawn)	i	i	+	i	i	i	i
Cc1cccc(S(=O)(=O)NNC(=O)c2sc(C)nc2C)c1	i	i	i	i	i	nt	nt
CC(C)(C)c1ccccc1NC(=O)c1cc(-c2ccncc2)nc2ccccc12	i	i	i	i	i	i	i
CCCCNC(=O)CN(Cc1ccco1)S(=O)(=O)c1ccc(C(C)=O)cc1	i	i	i	i	i	nt	nt
COc1cc(/C=C2\SC(=Nc3ccc(N4CCOCC4)cc3)N(C)C2=O)ccc1OC(C)C(=O)O (stereo not drawn)	i	i	i	i	i	nt	nt
CCS(=O)(=O)N1CCC(C(=O)NCc2ccccc2OC)CC1	i	i	+	i	i	i	i
CC(Oc1cccc(Br)c1)C(=O)Nc1cccc(S(=O)(=O)N2CCOCC2)c1 (stereo not drawn)	i	i	i	i	i	nt	nt
Cc1cccc(NC(=S)N/N=C/c2ccc([N+](=O)[O-])s2)c1	i	i	i	i	i	i	61.5
O=C1NC[C@@H](c2ccccc2)OC(=O)[C@@H](Cc2ccc(F)cc2)CC/C=C/C[C@H]1CC(=O)N(CCO)Cc1ccccc1	i	i	?	i	i	nt	nt
C=CCNC(=O)COc1ccc(N(C)S(=O)(=O)c2ccc(NC(C)=O)cc2)cc1	i	i	i	i	i	i	i
COc1ccc(C(=O)NC(=S)NNC(=O)c2c(-c3ccccc3)noc2C)cc1OC	nt	nt	i	i	i	nt	nt
O=C(O)c1ccc2c(c1)C(=O)/C(=C/c1ccccc1)C2=O	i	i	i	i	i	nt	nt
Cn1c(N)c(C(=O)COC(=O)c2ccco2)c(=O)n(C)c1=O	i	i	+	i	i	i	i
CC(=O)OCCCCON1C(=O)c2ccccc2C1=O	i	i	nt	i	i	i	i
COC(=O)C1(C(=O)OC)c2ccccc2CN(S(=O)(=O)c2ccc(C)cc2)C1CC(C)=O (stereo not drawn)	nt	nt	i	nt	nt	nt	nt
O=C(CNC(=O)c1ccc(Br)o1)Nc1ccc(N2CCCCCC2)cc1	i	i	+	i	i	i	i
N/C(=N\OC(=O)CCCc1ccccc1)c1ccccc1Cl	i	i	i	i	i	nt	nt
CCc1ccc2cc(F)cc(F)c2n1	nt	nt	i	nt	nt	nt	nt
Cc1ccc(SCC(=O)Nc2ccc(N3CCOCC3)cc2)cc1C	i	i	i	i	i	nt	nt
COc1ccc(-n2nc(C)cc2N)cc1	i	i	i	i	i	nt	nt
COc1ccc2[nH]c3nc(SCC(=O)NNC(=O)c4ccc(OC)c(OC)c4)nnc3c2c1	i	i	i	i	i	i	i
CN(Cc1ccccc1)c1nc(-c2ccc([N+](=O)[O-])cc2)nc2ccccc12	i	i	i	i	i	nt	nt
O=C(CNC(=O)c1ccc(=O)[nH]c1)Nc1ccc(F)c(F)c1	i	i	+	i	i	i	i
CCOC(=O)C(C#N)(Cc1ccc2ccccc2n1)Cc1ccc2ccccc2n1	i	i	i	i	i	nt	nt
SMILES	RTF Ca sens act	RTF Ca sens inh	Myeloid diff MLP	CRFBP-R2 block	CRFR2-BP ag	Myeloid diff	GFP autofluor
COc1cc(CC(=O)OCC(=O)c2c[nH]c3ccccc23)cc(OC)c1OC	i	i	i	i	i	i	9.7
CCN(CC)S(=O)(=O)c1ccc(N/N=C/c2ccc(O)cc2)nc1	i	i	i	i	i	i	i
CCOC(=O)c1cc2c(=O)n3ccccc3nc2n(C)c1=NC(=O)c1c(-c2c(F)cccc2Cl)noc1C	i	i	i	i	i	nt	nt
NC(=O)c1cc([N+](=O)[O-])ccc1NCc1ccc(N)cc1	i	i	i	i	i	nt	nt
CC(Oc1ccc(F)cc1)C(=O)Nc1cccc(S(=O)(=O)N(C)c2ccccc2)c1 (stereo not drawn)	nt	nt	i	i	i	nt	nt
Cc1cccc(C)c1NC(=O)C(=O)NCCc1c[nH]c2ccccc12	i	i	i	i	i	nt	nt
C=CCSc1nnc(-c2cccc3ccccc23)o1	i	i	i	i	i	nt	nt

Bioassay records as filed in PubChem.
